{"source": "PubChem BioAssay (NCATS)", "note": "Results filed as inconclusive are left out. Unmarked numbers belong to inactive results. Activity calls are given as the source filed them. Calls come from the whole dose curve. % is set by controls: 0 for no effect and ±100 for the full control effect."}
{"test_system": "not listed separately", "assay": "Natriuretic polypeptide receptor (hNpr1) antagonism - Pilot counterscreen GloSensor control cell line (AID 1347045); note: potency is the fitted concentration of half-maximal effect", "conditions": "HEK293 cGMP GloSensor cells, SNP-stimulated luminescence, 20 min; series mostly up to 38.3 µM; activity change, negative = inhibition: at the top concentration", "how_it_was_run": "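HEK293 cGMP-sensor cells; 2% GloSensor reagent 2 h RT; LOPAC compounds in 1:5 titrations 30-50 min; 50 uM SNP 20 min; luminescence pre-read and post-read.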", "units": {"activity change, negative = inhibition": "%"}}
{"molecule": "COc1ccc(Cc2nccc3cc(OC)c(OC)cc23)cc1OC", "activity change, negative = inhibition": -96.7}
{"molecule": "O=c1c(-c2ccc(O)cc2)coc2cc(O)ccc12", "activity change, negative = inhibition": -11.5}
{"molecule": "CC1(C)CCC2=C(O1)c1ccccc1C(=O)C2=O", "Potency": "14.7 µM (active)"}
{"molecule": "CCCCCN(C)CCC(O)(P(=O)(O)O)P(=O)(O)O", "activity change, negative = inhibition": 5.18}
{"target": "Atrial natriuretic peptide receptor 1 (Homo sapiens) (UniProt P16066)", "sequence (P16066 whole entry, looked up)": "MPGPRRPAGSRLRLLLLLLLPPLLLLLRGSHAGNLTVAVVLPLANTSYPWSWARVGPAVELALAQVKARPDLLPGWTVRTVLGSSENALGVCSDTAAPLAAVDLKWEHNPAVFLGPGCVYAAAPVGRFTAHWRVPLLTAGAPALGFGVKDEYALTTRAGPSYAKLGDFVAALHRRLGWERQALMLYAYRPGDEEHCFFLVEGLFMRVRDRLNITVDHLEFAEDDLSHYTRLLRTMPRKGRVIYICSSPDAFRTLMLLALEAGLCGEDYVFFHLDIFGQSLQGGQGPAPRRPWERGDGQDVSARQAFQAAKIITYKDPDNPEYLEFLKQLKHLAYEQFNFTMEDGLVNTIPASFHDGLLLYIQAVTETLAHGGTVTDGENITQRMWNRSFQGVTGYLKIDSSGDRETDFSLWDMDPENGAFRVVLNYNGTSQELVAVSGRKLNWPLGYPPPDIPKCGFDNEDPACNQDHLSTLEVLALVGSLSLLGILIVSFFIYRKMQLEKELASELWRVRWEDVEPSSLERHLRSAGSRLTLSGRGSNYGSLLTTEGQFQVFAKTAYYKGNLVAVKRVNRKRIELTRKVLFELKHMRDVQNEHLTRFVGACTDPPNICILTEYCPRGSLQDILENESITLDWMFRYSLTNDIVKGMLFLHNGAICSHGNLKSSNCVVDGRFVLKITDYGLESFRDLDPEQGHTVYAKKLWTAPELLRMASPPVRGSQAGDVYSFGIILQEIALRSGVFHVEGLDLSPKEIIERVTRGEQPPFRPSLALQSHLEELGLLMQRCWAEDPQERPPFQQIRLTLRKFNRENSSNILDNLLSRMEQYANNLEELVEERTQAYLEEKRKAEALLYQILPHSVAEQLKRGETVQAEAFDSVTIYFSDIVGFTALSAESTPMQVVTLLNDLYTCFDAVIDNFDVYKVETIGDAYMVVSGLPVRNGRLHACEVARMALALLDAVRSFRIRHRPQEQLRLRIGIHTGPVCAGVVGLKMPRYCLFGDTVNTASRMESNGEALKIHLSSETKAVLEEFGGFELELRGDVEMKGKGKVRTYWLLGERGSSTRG", "assay": "Natriuretic polypeptide receptor (hNpr1) antagonism - Pilot screen (AID 1347049);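 note: HEK293 cells with hNpr1 and GloSensor cGMP luciferase stimulated by 0.1 nM hNppA; agonist-evoked cGMP luminescence read 20 min after hNppA addition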", "conditions": "hNpr1 cells, antagonist mode cGMP read-out; series mostly up to 57.5 µM; activity change, negative = inhibition: at the top concentration", "how_it_was_run": "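Receptor antagonism read as cGMP-dependent luminescence in hNpr1/pGS-40F HEK293 cells: pre-read after 30 min compound exposure, post-read 20 min after hNppA agonist at 0.1 nM final, all at room temperature, protected from light; A-71915 titration as control.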", "units": {"activity change, negative = inhibition": "%"}}
{"molecule": "Clc1ccc(C(c2ccc(Cl)cc2)n2cc[n+](CC(OCc3ccc(Cl)cc3Cl)c3ccc(Cl)cc3Cl)c2)cc1", "note": "(stereo not given)", "activity change, negative = inhibition": -13}
{"molecule": "O=c1c(-c2ccc(O)cc2)coc2cc(O)ccc12", "activity change, negative = inhibition": 1.15}
{"molecule": "O=c1cc(-c2ccc(O)cc2)oc2cc(O)cc(O)c12", "activity change, negative = inhibition": -28.2}
{"molecule": "CC(C)OC(=O)C(C)(C)Oc1ccc(C(=O)c2ccc(Cl)cc2)cc1", "activity change, negative = inhibition": 7.68}
{"molecule": "CC1(C)CCC2=C(O1)c1ccccc1C(=O)C2=O", "activity change, negative = inhibition": -28.3}
{"molecule": "CCCCCN(C)CCC(O)(P(=O)(O)O)P(=O)(O)O", "activity change, negative = inhibition": 7.74}
{"target": "Atrial natriuretic peptide receptor 2 (Homo sapiens) (UniProt P20594)", "sequence (P20594 whole entry, looked up)": "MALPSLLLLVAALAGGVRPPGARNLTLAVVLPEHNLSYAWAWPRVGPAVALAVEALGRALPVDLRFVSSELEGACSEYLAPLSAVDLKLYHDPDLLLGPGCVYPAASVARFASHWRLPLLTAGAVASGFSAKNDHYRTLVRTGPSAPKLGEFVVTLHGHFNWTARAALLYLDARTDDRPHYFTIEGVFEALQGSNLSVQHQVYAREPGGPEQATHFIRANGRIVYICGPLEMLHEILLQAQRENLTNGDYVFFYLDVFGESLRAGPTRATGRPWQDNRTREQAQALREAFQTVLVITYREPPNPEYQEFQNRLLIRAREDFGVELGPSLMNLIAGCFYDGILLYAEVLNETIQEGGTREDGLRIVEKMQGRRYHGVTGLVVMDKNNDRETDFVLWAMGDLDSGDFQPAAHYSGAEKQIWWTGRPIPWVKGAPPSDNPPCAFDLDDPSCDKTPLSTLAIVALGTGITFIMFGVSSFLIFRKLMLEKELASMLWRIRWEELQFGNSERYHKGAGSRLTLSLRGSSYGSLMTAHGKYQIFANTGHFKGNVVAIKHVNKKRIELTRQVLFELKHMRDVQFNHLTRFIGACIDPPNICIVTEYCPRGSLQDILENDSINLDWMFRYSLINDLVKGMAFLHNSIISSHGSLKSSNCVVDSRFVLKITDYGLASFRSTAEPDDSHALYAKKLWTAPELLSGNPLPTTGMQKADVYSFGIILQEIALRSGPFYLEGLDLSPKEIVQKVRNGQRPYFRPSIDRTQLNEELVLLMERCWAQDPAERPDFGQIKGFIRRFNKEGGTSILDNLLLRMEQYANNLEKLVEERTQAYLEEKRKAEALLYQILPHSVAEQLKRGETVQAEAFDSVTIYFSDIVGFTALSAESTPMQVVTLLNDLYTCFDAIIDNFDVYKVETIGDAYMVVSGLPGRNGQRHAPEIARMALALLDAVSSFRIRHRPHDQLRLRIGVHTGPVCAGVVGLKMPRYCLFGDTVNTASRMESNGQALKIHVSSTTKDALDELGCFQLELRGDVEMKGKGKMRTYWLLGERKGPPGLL", "assay": "Natriuretic polypeptide receptor (hNpr2) antagonism - Pilot subtype selectivity assay (AID 1347050)", "conditions": "NPR2-expressing cells, cGMP antagonist-mode read-out; series mostly up to 38.3 µM; activity change, negative = inhibition: at the top concentration", "how_it_was_run": "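Antagonist mode: compounds (LOPAC1280, seven 1:5 dilutions) added 30 min before 1 nM hNppC stimulation of hNpr2-HEK293 cGMP-sensor cells; luminescence read before and 20 min after agonist at ambient temperature.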", "units": {"activity change, negative = inhibition": "%"}}
{"molecule": "Clc1ccc(C(c2ccc(Cl)cc2)n2cc[n+](CC(OCc3ccc(Cl)cc3Cl)c3ccc(Cl)cc3Cl)c2)cc1", "note": "(stereo not given)", "activity change, negative = inhibition": -1.05}
{"molecule": "O=c1c(-c2ccc(O)cc2)coc2cc(O)ccc12", "activity change, negative = inhibition": -4.29}
{"molecule": "O=c1cc(-c2ccc(O)cc2)oc2cc(O)cc(O)c12", "activity change, negative = inhibition": -14.6}
{"molecule": "CC(C)OC(=O)C(C)(C)Oc1ccc(C(=O)c2ccc(Cl)cc2)cc1", "activity change, negative = inhibition": -1.72}
{"molecule": "CCCCCN(C)CCC(O)(P(=O)(O)O)P(=O)(O)O", "activity change, negative = inhibition": 6.97}
